# Assay results taken from ChEMBL document CHEMBL1157539, “Thousands of chemical starting points for antimalarial lead identification” (Nature, 2010).
# System: Plasmodium falciparum
# Assay: GSK_TCMDC: Inhibition of Plasmodium falciparum 3D7 in whole red blood cells, using parasite LDH activity as an index of growth. Test compounds present at 2uM
# Assay type: functional
row,SMILES,Inhibition
1,Clc1ccc2c(NN=Cc3cccnc3)ccnc2c1,100%
2,O=C(C=Cc1ccccc1)Nc1ccc(C#CC=Cc2ccc(NC(=O)C=Cc3ccccc3)cc2)cc1,100%
3,CCCCNCc1ccc(-c2nc(CN(CCCn3ccnc3)C(=O)NC3CC3c3ccccc3)cs2)cc1.O=C(O)C(F)(F)F (stereo not given),100%
4,Cn1nc(C(F)(F)F)c(-c2ccc(F)cc2)c1NC(=O)Nc1ccc(F)cc1,100%
5,CS(=O)(=O)c1ccc(CNCc2cccc(-c3cccc(-c4nc5cc(C(F)(F)F)ccc5[nH]4)c3)c2)cc1.O=C(O)C(F)(F)F,100%
6,O=C(/C=C/c1ccc(Cl)c(Cl)c1)NCCCCCN1CCC(NC(=O)Nc2ccccc2Cl)CC1,100%
7,C[C@@H](Nc1nc(NCc2ccccc2)c2sccc2n1)c1ccccc1,91%
8,CCCCCC1c2[nH]c3ccccc3c2CCN1C(=O)OCc1ccccc1 (stereo not given),93%
9,O=C1Nc2cccc3c2C1(CCCCN1CCC(c2c[nH]c4cc(C(F)(F)F)ccc24)CC1)CCC3 (stereo not given),99%
10,CN(C)c1ccc(/N=C2/N/C(=N/c3ccc(N(C)C)cc3)c3ccccc32)cc1,93%
11,Cc1cc(NCCCN2CCCC2=O)n2c(nc3ccccc32)c1C#N,93%
12,O=C(Nc1ccc(-c2nc3ccccc3[nH]2)cc1)C1CCN(Cc2cccc(F)c2F)CC1,97%
13,CN1CCc2ccc(NC(=O)Nc3ccc(-c4ccccc4)cc3)cc2C1,90%
14,Cc1cc(NCCC(=O)NCCOc2ccccc2)nc(NCCOc2ccccc2)n1.O=C(O)C(F)(F)F,92%
15,COc1ccc(CN2CCCN(Cc3cccc(C(=O)Nc4ccc(C)c(F)c4)c3)CC2)cc1.O=C(O)C(F)(F)F,83%
16,CCc1ccc(CN2CCC(CNC(=O)c3cc(-c4ccccc4Cl)cs3)C2)cc1.O=C(O)C(F)(F)F (stereo not given),98%
17,Cc1cc(NCCC(=O)Nc2ccccc2)nc(NCCc2ccccc2)n1.O=C(O)C(F)(F)F,99%
18,CC(=O)c1ccc2c(c1)CCN(CCC1CCC(NC(=O)c3cc4ccccc4[nH]3)CC1)CC2.Cl (stereo not given),86%
19,O=C(Nc1ccc(Cn2nc(Cl)c(N3CCNCC3)cc2=O)cc1)Nc1ccc(-c2ccccc2)cc1.O=C(O)C(F)(F)F,97%
20,CC(C)CCOc1ccc(NC(=O)c2cccs2)cc1,95%

row,SMILES,Inhibition
1,O=C(NC1CCN(CCN2CCc3ccccc3CC2)CC1)c1ccc(-c2ccc(C(F)(F)F)cc2)cc1,99%
2,O=C(NCCN1CCOCC1)c1ccc(N2CCC(Oc3ccc4ccccc4c3)CC2)nc1,92%
3,O=C(CSc1nc2ccccc2c(=O)n1CC1CCCO1)Nc1cc(C(F)(F)F)ccc1Cl (stereo not given),97%
4,CCCCNC(=N)Nc1ccc(OCCCOc2ccc(NC(=N)NCCCC)cc2)cc1,96%
5,CCC(C)OC(=O)C1=C(C)NC2=C(C(=O)CC(c3ccc(OC)c(OC)c3)C2)C1c1ccc(O)cc1 (stereo not given),100%
6,CC(Oc1ccc(Cl)cc1)C(=O)Nc1cc(C(F)(F)F)ccc1-n1cncn1 (stereo not given),99%
7,C=C[C@H]1CN(CCCCCCC)CC[C@H]1CCN(C)c1ccnc2ccc(OC)cc12.O=C(O)C(=O)O,97%
8,CCCOc1cc(OCCC)cc(-c2cc(=O)c3ccccc3[nH]2)c1,99%
9,COc1cc(Nc2nccc(Nc3ccc4c(C)n[nH]c4c3)n2)cc2ccccc12.Cl,100%
10,CO/C(=C\C=C\c1cc2cc(Cl)c(Cl)cc2[nH]1)C(=O)NC1CC(C)N(C)C(C)C1 (stereo not given),97%
11,CN(C)c1nc(NCc2ccccc2)nc(N/N=C/c2cc([N+](=O)[O-])ccc2O)n1,100%
12,Cc1[nH]c(C)c(-c2ccc(-c3ccc(C#N)cc3)nc2)c(=O)c1Br,97%
13,CCCCCCCCNCc1c(O)ccc2ccccc12.Cl,99%
14,CC(C)[C@@H](NC(=O)NC1CCC(CCN2C3CCC2CC(OC(=O)C(CO)c2ccccc2)C3)CC1)C(O)(c1ccccc1)c1ccccc1 (stereo not given in full),96%
15,Cc1ccc(NC(=O)C(C)Sc2nnc(-c3ccccc3Br)[nH]2)cc1 (stereo not given),89%
16,CNS(=O)(=O)c1ccc2c(c1)nc(C1CCN(CC3CCC(NC(=O)/C=C/c4ccc(Cl)c(Cl)c4)CC3)CC1)n2C (stereo not given),100%
17,c1ccc(Oc2ccc(Nc3nc(NCCc4c[nH]cn4)nc(NC4CCCC4)n3)cc2)cc1,97%
18,Cc1cc(N2CCCC2)nc(Nc2ccc(NC(=O)COc3ccccc3)cc2)n1,100%
19,COc1cc(CN=C(S)NN=C(C)c2ccccn2)cc(OC)c1OC,99%
20,O=[N+]([O-])c1cccc(Nc2nccc(-c3cnn4ncccc34)n2)c1,87%

# System: Plasmodium falciparum
# Assay: GSK_TCMDC: Inhibition of Plasmodium falciparum Dd2 in whole red blood cells, using parasite LDH activity as an index of growth. Test compounds present at 2uM
# Assay type: functional
row,SMILES,Inhibition
1,Clc1ccc2c(NN=Cc3cccnc3)ccnc2c1,86%
2,O=C(C=Cc1ccccc1)Nc1ccc(C#CC=Cc2ccc(NC(=O)C=Cc3ccccc3)cc2)cc1,3%
3,CCCCNCc1ccc(-c2nc(CN(CCCn3ccnc3)C(=O)NC3CC3c3ccccc3)cs2)cc1.O=C(O)C(F)(F)F (stereo not given),34%
4,Cn1nc(C(F)(F)F)c(-c2ccc(F)cc2)c1NC(=O)Nc1ccc(F)cc1,99%
5,CS(=O)(=O)c1ccc(CNCc2cccc(-c3cccc(-c4nc5cc(C(F)(F)F)ccc5[nH]4)c3)c2)cc1.O=C(O)C(F)(F)F,96%
6,O=C(/C=C/c1ccc(Cl)c(Cl)c1)NCCCCCN1CCC(NC(=O)Nc2ccccc2Cl)CC1,23%
7,C[C@@H](Nc1nc(NCc2ccccc2)c2sccc2n1)c1ccccc1,75%
8,CCCCCC1c2[nH]c3ccccc3c2CCN1C(=O)OCc1ccccc1 (stereo not given),68%
9,O=C1Nc2cccc3c2C1(CCCCN1CCC(c2c[nH]c4cc(C(F)(F)F)ccc24)CC1)CCC3 (stereo not given),79%
10,CN(C)c1ccc(/N=C2/N/C(=N/c3ccc(N(C)C)cc3)c3ccccc32)cc1,20%
11,Cc1cc(NCCCN2CCCC2=O)n2c(nc3ccccc32)c1C#N,48%
12,O=C(Nc1ccc(-c2nc3ccccc3[nH]2)cc1)C1CCN(Cc2cccc(F)c2F)CC1,51%
13,CN1CCc2ccc(NC(=O)Nc3ccc(-c4ccccc4)cc3)cc2C1,45%
14,Cc1cc(NCCC(=O)NCCOc2ccccc2)nc(NCCOc2ccccc2)n1.O=C(O)C(F)(F)F,20%
15,COc1ccc(CN2CCCN(Cc3cccc(C(=O)Nc4ccc(C)c(F)c4)c3)CC2)cc1.O=C(O)C(F)(F)F,10%
16,CCc1ccc(CN2CCC(CNC(=O)c3cc(-c4ccccc4Cl)cs3)C2)cc1.O=C(O)C(F)(F)F (stereo not given),0%
17,Cc1cc(NCCC(=O)Nc2ccccc2)nc(NCCc2ccccc2)n1.O=C(O)C(F)(F)F,8%
18,CC(=O)c1ccc2c(c1)CCN(CCC1CCC(NC(=O)c3cc4ccccc4[nH]3)CC1)CC2.Cl (stereo not given),47%
19,O=C(Nc1ccc(Cn2nc(Cl)c(N3CCNCC3)cc2=O)cc1)Nc1ccc(-c2ccccc2)cc1.O=C(O)C(F)(F)F,49%
20,CC(C)CCOc1ccc(NC(=O)c2cccs2)cc1,95%

row,SMILES,Inhibition
1,O=C(NC1CCN(CCN2CCc3ccccc3CC2)CC1)c1ccc(-c2ccc(C(F)(F)F)cc2)cc1,43%
2,O=C(NCCN1CCOCC1)c1ccc(N2CCC(Oc3ccc4ccccc4c3)CC2)nc1,30%
3,O=C(CSc1nc2ccccc2c(=O)n1CC1CCCO1)Nc1cc(C(F)(F)F)ccc1Cl (stereo not given),95%
4,CCCCNC(=N)Nc1ccc(OCCCOc2ccc(NC(=N)NCCCC)cc2)cc1,97%
5,CCC(C)OC(=O)C1=C(C)NC2=C(C(=O)CC(c3ccc(OC)c(OC)c3)C2)C1c1ccc(O)cc1 (stereo not given),97%
6,CC(Oc1ccc(Cl)cc1)C(=O)Nc1cc(C(F)(F)F)ccc1-n1cncn1 (stereo not given),98%
7,C=C[C@H]1CN(CCCCCCC)CC[C@H]1CCN(C)c1ccnc2ccc(OC)cc12.O=C(O)C(=O)O,93%
8,CCCOc1cc(OCCC)cc(-c2cc(=O)c3ccccc3[nH]2)c1,96%
9,COc1cc(Nc2nccc(Nc3ccc4c(C)n[nH]c4c3)n2)cc2ccccc12.Cl,82%
10,CO/C(=C\C=C\c1cc2cc(Cl)c(Cl)cc2[nH]1)C(=O)NC1CC(C)N(C)C(C)C1 (stereo not given),57%
11,CN(C)c1nc(NCc2ccccc2)nc(N/N=C/c2cc([N+](=O)[O-])ccc2O)n1,90%
12,Cc1[nH]c(C)c(-c2ccc(-c3ccc(C#N)cc3)nc2)c(=O)c1Br,87%
13,CCCCCCCCNCc1c(O)ccc2ccccc12.Cl,94%
14,CC(C)[C@@H](NC(=O)NC1CCC(CCN2C3CCC2CC(OC(=O)C(CO)c2ccccc2)C3)CC1)C(O)(c1ccccc1)c1ccccc1 (stereo not given in full),56%
15,Cc1ccc(NC(=O)C(C)Sc2nnc(-c3ccccc3Br)[nH]2)cc1 (stereo not given),90%
16,CNS(=O)(=O)c1ccc2c(c1)nc(C1CCN(CC3CCC(NC(=O)/C=C/c4ccc(Cl)c(Cl)c4)CC3)CC1)n2C (stereo not given),96%
17,c1ccc(Oc2ccc(Nc3nc(NCCc4c[nH]cn4)nc(NC4CCCC4)n3)cc2)cc1,23%
18,Cc1cc(N2CCCC2)nc(Nc2ccc(NC(=O)COc3ccccc3)cc2)n1,86%
19,COc1cc(CN=C(S)NN=C(C)c2ccccn2)cc(OC)c1OC,92%
20,O=[N+]([O-])c1cccc(Nc2nccc(-c3cnn4ncccc34)n2)c1,74%
